Measured values taken from PubChem BioAssay AID489018 (Southern Research Specialized Biocontainment Screening …, 2010).
The whole screen tested about 2,300 compounds, of which about 350 (15%) were called active. Not all results are given here. Results with a measured potency or affinity are listed apart. Unmarked numbers belong to inactive results. The rule behind the calls is not given here.

Test: HepG2 cell cytotoxicity, dose response, cytotoxicity control for non-replicating M. tuberculosis project (AID 489018);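 note: HepG2 human liver cells; 100% = vehicle-treated cells and 0% = background signal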
Conditions: series mostly up to 20 µM; viability: at the top concentration

SMILES	viability
CC1Cc2cc(/C=C3/SC(=S)NC3=O)ccc2O1 (stereo unspecified)	88%
COc1ccc(S(=O)(=O)N(C(C)=O)c2ccc(OC(C)=O)c3ccccc23)cc1[N+](=O)[O-]	96.7%
Cc1ccccc1Nc1c(-c2ccccn2)nc2ccccn12	99.6% [at 5 µM]
O=C(CCN1CCOCC1)c1ccc(Br)cc1	85.7%
O=c1[nH]c(O)c(/C=C2/C=CC(c3cc(Cl)ccc3Cl)=N2)c(=O)[nH]1	106%
CCOC(=O)Cc1cc(=O)n2[nH]cc(-c3ccc(Cl)cc3)c2n1	85.6%
CCOC(=O)C1(O)CC(C)=NN1C(=O)c1cccc(Br)c1 (stereo unspecified)	90.3%
CN(C)CCOc1nc(-c2ccccc2)nc2c1oc1ccccc12	107% [at 5 µM]
COc1ccc(CN2C(=O)/C(=C/c3ccncc3)SC2=S)cc1	89.6%
Cc1ccccc1OCC(=O)OCC(=O)c1ccc[nH]1	105%
Cc1cc(CC(C)C)n(-c2nc3ccccc3c(=O)n2OCC(N)=O)n1	85%
O=C1/C(=C/c2ccccn2)COc2ccccc21	96.3%
Cc1ccc(OCC(=O)OCc2c(C)noc2C)cc1C	107%
COc1cc(N=c2ssnc2Cl)cc(OC)c1	101%
COc1cc(OC)nc(-n2ncc(Br)c(Br)c2=O)n1	88.1% [at 5 µM]
Cc1ccc(OCC(=O)Nc2ccc([N+](=O)[O-])cc2)cc1	96.2%
Cc1ccc(NC(=O)COCC(=O)Nc2ccc(C)cc2)cc1	98.9%
CC(=O)OCCN(C)c1cc(SC(C)C)c2nonc2c1[N+](=O)[O-]	97.2%
CC(=O)OCCNc1cc(SCc2ccco2)c2nonc2c1[N+](=O)[O-]	95.5%
Cc1cccc(Cc2cnc(NC(=O)C3=NCCN3)s2)c1	107% [at 5 µM]
S=C1SCN(Cc2cccnc2)CN1Cc1ccccc1	97.6%

SMILES	viability
O=C1N(c2ccc3c(c2)OCCO3)C(c2ccccc2)C1(F)F (stereo unspecified)	98.1%
COc1ccc(CNC(=O)c2cc3cccc(O)c3oc2=N)cc1	104%
Clc1ccc(CN2C3=NCCCN3c3ccccc32)cc1	92.4%
COc1ccccc1NC(=O)C(=O)/C=C(\O)c1ccccc1	96%
COc1ccc(NC(=O)c2ccc(-c3ccc([N+](=O)[O-])cc3)o2)cc1OC	88.5%
O=C(Nc1nnc(C2=COCCO2)o1)c1ccc(F)cc1	110% [at 5 µM]
Cc1nnc(NC(=O)c2ccc3ccccc3c2)o1	112%
CCCCCCOC(=O)C(C#N)c1nc2ccccc2nc1N1CCN(CC)CC1 (stereo unspecified)	98.2% [at 5 µM]
CCCNC(=O)NC(=O)COc1ccc(-c2ccc(C#N)cc2)cc1	102%
Cc1cccc(OC(=O)c2ccc3nccnc3c2)c1	107%
O=C1CC(=O)CC(c2ccccc2)C1	110%
CCOC(=O)CN1NC2(CCCC(C)C2)NC1=S (stereo unspecified)	99.3%
CCOC(=O)COc1ccc2c(=O)c(-c3ccccc3)coc2c1	95.6%
O=C(N/N=C/c1ccc(OC(=O)c2cccs2)cc1)c1ccccn1	100% [at 5 µM]
O=c1oc(-c2ccccc2[N+](=O)[O-])nc2ccccc12	112%
CN(/N=C/c1ccc([N+](=O)[O-])o1)c1ccccc1	103%
Nc1nc2ccccc2n1CCOc1ccc(Br)cc1	99.2% [at 5 µM]
Cc1c(C(=O)NNC(=O)c2csc(N3CCOCC3)n2)oc2ccccc12	85.8%
O=C(N/N=C/C=C/c1cccc([N+](=O)[O-])c1)c1ccncc1	102%
O=C(Nc1nccs1)c1cc2cc(Cl)ccc2oc1=O	73.2%
CCCCCn1nnc2c(=O)oc3ccccc3c21	105%

SMILES	viability
Cc1cc(=O)[nH]c(-n2nc(C)cc2C)n1	102% [at 5 µM]
O=C(Nc1ccc(-c2nc3ccccc3c(=O)o2)cc1)c1ccco1	102% [at 5 µM]
COc1ccc(C(C)NC(=O)CCc2ccccc2)cc1 (stereo unspecified)	93.5%
Cc1cc(OCCOCCNCc2ccccc2)ccc1C(C)C	92.4% [at 5 µM]
COc1ccc(C(O)CNc2ccc(C)cc2)cc1 (stereo unspecified)	78.7%
CC(C)Oc1ccc(CNC(=O)Oc2ccccc2)cc1	102%
Cn1c(CNc2ccccc2O)nc2ccccc21	93.3%
CCCCN1CCC(O)(c2ccccc2)C(C(=O)c2ccccc2)C1 (stereo unspecified)	98.1% [at 5 µM]
O=C(Nc1ccccc1F)c1ccc([N+](=O)[O-])s1	110% [at 5 µM]
CCOc1ccc(OCc2ccc(C(=O)OCc3ccccn3)o2)cc1	101%
Cc1ccc(-c2nc3ccccn3c2Nc2ccccc2)o1	85.7%
CCc1ccc(NC(=O)C(=O)NNC(=O)c2cccc(OC)c2)cc1	96%
Cc1ccc(NCCC(=O)c2cccs2)cc1	101% [at 5 µM]
CC1(C(=O)OCC(=O)Nc2nnc(-c3ccccc3)o2)CC1(Cl)Cl (stereo unspecified)	99%
O=C(COc1ccc(Cl)cc1)Nc1ccc(Cl)cn1	96.5%
Cn1c(=O)c(Oc2ccc(Cl)cc2)c(O)c2ccccc21	115%
CC1CCCN(CCCOc2ccc([N+](=O)[O-])cc2)C1 (stereo unspecified)	92.2%
Cc1ccccc1OCCNc1cc(N2CC(C)NC(C)C2)ccc1[N+](=O)[O-] (stereo unspecified)	77%
CCOc1ccc(-c2cc(CCCC(=O)NCCC(C)C)no2)cc1	96.5% [at 5 µM]
O=C1OC(/C=C/c2ccccc2)=NC/1=C\c1cccnc1	93.5%
Cc1ccc(C2=N/C(=C\c3cccnc3)C(=O)O2)cc1	101%

SMILES	viability
COc1ccc(-c2cc(=O)oc(-c3cccc(C)c3)n2)cc1	89.9%
O=C(CCC1CCCC1)Nc1ccc(Br)cn1	110%
Cc1cc(C)n(-c2nc(NCCCO)c3c4c(sc3n2)CCCC4)n1	85.3%
CCOC(=O)c1sc2nc(CSc3ccccc3)nc(NCCN(C)C)c2c1C	97.6%
CC1=C/C(=N\OS(=O)(=O)c2ccccc2)C(C)=CC1=O	86.8%
O=C1CSC(=S)N1Cc1cccnc1	77.9%
O=C(OCn1nnc2ccccc2c1=O)c1ccc(Br)o1	101%
COc1cccc(C(=O)OCn2nnc3ccccc3c2=O)c1OC	108%
O=[N+]([O-])c1ccc(-c2nc3ccc([N+](=O)[O-])cc3[nH]2)cc1	74.4%
c1ccc(-c2nc3c(ccc4ccccc43)[nH]2)nc1	83.3%
CCOC(=O)CNCCC(=O)c1ccc(Br)cc1	105%
COc1cc(OC)c2c(OC)cccc2n1	96.1%
CCN1CCN(c2ccc(S(=O)(=O)N3CCCCC3)cc2NC(=O)c2ccc([N+](=O)[O-])s2)CC1	102% [at 5 µM]
C/C(=N/NC(=O)c1cc2ccccc2cc1O)C1C(=O)c2ccccc2C1=O	98.7%
CCN(CC)c1ccc2cc(C(=O)NCc3ccc(F)cc3)c(=N)oc2c1	82.6%
COCCSc1nnc(NC(=O)CCS(=O)(=O)Cc2ccccc2)s1	108%
CCC(C)n1nnc2c(=O)oc3ccccc3c21 (stereo unspecified)	107%
O=C(Nc1ncc([N+](=O)[O-])s1)c1cccs1	72.9%
